Compound activity from PubChem.
FBW7 activator – activators of human E3 ligase FBW7. AID 1259310. normalized activity (activation), % at 26.1 µM. AlphaScreen FBW7–phospho-cyclin E peptide binding, activator screen. Q969H0. 650,000 compounds, 0.13% hits; in the data active = normalized activity above about 1.9%;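 also: purified mutant Fbw7 with reduced substrate affinity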
TEAD-YAP block – TEAD-YAP interaction inhibition; HEK-TIYL cells, TEAD-Gal4/YAP UAS-luciferase luminescence; inhibition, % at 9.12 µM; 640,000 compounds, 1.4% hits; in the data active = inhibition above about 32%;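 also: 0% = median of test compound wells and 100% = reference inhibitor wells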
MITF inh – human MITF inhibition, primary screen | inhibition, % at 2.6 µM | O75030 | 650,000 compounds, 0.91% hits | AlphaScreen MITF homodimerization, bead proximity signal | AID 1259374; in the data active = inhibition above about 50%;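 also: 0% = vehicle wells with protein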
GPR151 activ – activates the human receptor GPR151. 650,000 compounds, 1% hits. PathHunter beta-arrestin GPR151 cells, luminescence. activation, % at 11.2 µM. AID 1508602. Q8TDV0; in the data active = activation above about 4.9%;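 also: 0% = median of compound wells and 100% = cells with positive control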
GPR151 conf act – confirmation of human GPR151 activators; shares compounds with GPR151 activ; GPR151 PathHunter beta-arrestin cells, luminescence, 90 min; % of EA-reagent control over plate median; activation, % at 11.2 µM; 6,700 tested, under 10 active; AID 1508609;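 active = mean percent activation across replicates above the confirmation screen cutoff of 4.91%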
GPR119 counter – activates human GPR119 in a GPR151 counter-screen. shares compounds with GPR151 activ. GPR119 PathHunter beta-arrestin cells, luminescence, 90 min; 0 = compound-well median, 100 = enzyme-acceptor control. activation, % at 11.2 µM. 6,700 compounds, 0.3% hits. AID 1508611;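 active = mean percent activation in the counterscreen above 29.09%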;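 also: counterscreen on off-target GPR119 to flag nonselective hits from the GPR151 activator screen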
Target sequence (Q8TDV5 whole entry, looked up): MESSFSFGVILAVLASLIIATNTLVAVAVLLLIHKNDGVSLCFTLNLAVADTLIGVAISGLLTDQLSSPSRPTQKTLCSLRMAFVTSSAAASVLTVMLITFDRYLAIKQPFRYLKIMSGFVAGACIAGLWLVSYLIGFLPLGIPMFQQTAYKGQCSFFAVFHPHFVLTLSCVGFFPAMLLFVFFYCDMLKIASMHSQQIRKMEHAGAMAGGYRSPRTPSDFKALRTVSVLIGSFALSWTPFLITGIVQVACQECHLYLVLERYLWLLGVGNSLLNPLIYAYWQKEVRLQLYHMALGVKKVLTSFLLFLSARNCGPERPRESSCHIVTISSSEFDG
* marks the source's active call; other numbers are inactive results; ! = not active in a repeat. An excerpt weighted towards active compounds, which were near 3.4% of everything screened.

For O=C(CNC(=S)N(Cc1ccccc1)Cc1ccccc1F)NCCCN1CCOCC1 the results were FBW7 activator 0, TEAD-YAP block 8, MITF inh 12 and GPR151 activ -1.
For Nc1oncc1-c1ccc(NC(=O)C2COc3ccccc3C2)cc1 (configuration not stated) the results were FBW7 activator 0, TEAD-YAP block 6, MITF inh 5 and GPR151 activ 2.
Screening COc1cccc(NC(=O)CCN2C(=S)NC(C)(C)CC2C)c1 (configuration not stated) returned FBW7 activator 0, TEAD-YAP block 10, MITF inh 14 and GPR151 activ -2.
For COc1cc(N=Cc2c(O)n(-c3ccccc3F)c(=S)[nH]c2=O)cc(OC)c1 the results were FBW7 activator 0, TEAD-YAP block 10, MITF inh 2, GPR151 activ 5.4*, GPR151 conf act -1 and GPR119 counter -5.
For CCOC(=O)C1=C(C)N=c2s/c(=C\c3ccc(Br)o3)c(=O)n2C1c1cccs1 (configuration not stated) the results were FBW7 activator 0, TEAD-YAP block 6, MITF inh 2, GPR151 activ 4.9*, GPR151 conf act -1 and GPR119 counter 0.
Cc1ccc2nc3c(cc(C#N)c(=O)n3-c3ccccc3Cl)c(=O)n2c1 was read as FBW7 activator 1, TEAD-YAP block -9, MITF inh 8 and GPR151 activ 2.
Screening COc1cc(-c2c(C#N)c(N)n3c(nc4ccccc43)c2C#N)ccc1OCCCC#N returned FBW7 activator 0, TEAD-YAP block -6, MITF inh 5, GPR151 activ 7.3*, GPR151 conf act -1 and GPR119 counter 5.
Screening O=C(Nc1ccccc1Cl)C1CCCCC1 returned FBW7 activator 0, TEAD-YAP block -1, MITF inh 16 and GPR151 activ 0.
CC1CCCC(N2CCN(c3ccc([N+](=O)[O-])cc3)CC2)C1 (configuration not stated) was read as FBW7 activator 0, TEAD-YAP block -10, MITF inh 20 and GPR151 activ 1.
For COc1cc([N+](=O)[O-])cc2cc(C(=O)NCC3CCCO3)c(=O)oc12 (configuration not stated) the results were FBW7 activator 0, TEAD-YAP block 7, MITF inh -7 and GPR151 activ 0.
For NC1(C(Cl)(Cl)Cl)Oc2ccc(Cl)cc2O1 (configuration not stated) the results were FBW7 activator 0, TEAD-YAP block 11, MITF inh 46, GPR151 activ 9.9*, GPR151 conf act 0 and GPR119 counter -3.
`COc1cccc(-n2nc(C(=O)NCCCN3CCN(C)CC3)c3ccccc3c2=O)c1` gave FBW7 activator 1, TEAD-YAP block 6, MITF inh 14 and GPR151 activ -1.
Screening COc1ccc2ccc(=O)oc2c1 returned FBW7 activator 0, TEAD-YAP block 5, MITF inh 0, GPR151 activ 5.0*, GPR151 conf act 0 and GPR119 counter 3.
For CNC(=O)c1ccccc1Nc1cc(NC(=O)C(C)(C)c2ccccc2)ncc1C(F)(F)F the results were FBW7 activator 0, TEAD-YAP block 4, MITF inh 8 and GPR151 activ 0.
Cc1ccc(NC(=O)c2cc(S(=O)(=O)Nc3ccc(F)cc3)ccc2Cl)cc1 was read as FBW7 activator 0, TEAD-YAP block 10, MITF inh -5 and GPR151 activ 0.
NC(=O)c1ccccc1NC(=O)CCn1c(=O)oc2ccccc21 was read as FBW7 activator 0, TEAD-YAP block 4, MITF inh 4, GPR151 activ 5.0*, GPR151 conf act 0 and GPR119 counter 7.
Cc1ccc2c(c1)OCC(c1nc3ccc(-c4ccncc4)cc3[nH]1)O2 (configuration not stated) was read as FBW7 activator 0, TEAD-YAP block -7, MITF inh 10, GPR151 activ 5.1*, GPR151 conf act 0 and GPR119 counter -2.
Screening COc1ccc(Cn2c(O)c(C=Nc3ccc(OC)cc3OC)c3ccccc3c2=O)cc1 returned FBW7 activator 0, TEAD-YAP block 4, MITF inh -8, GPR151 activ 7.0*, GPR151 conf act 2 and GPR119 counter -5.
For CC1CCN(c2nc(N3CCOCC3)nc(N3CCOCC3)n2)CC1 the results were FBW7 activator 0, TEAD-YAP block 8, MITF inh 8, GPR151 activ 8.9*, GPR151 conf act 0 and GPR119 counter -2.
Screening CC(C)Oc1ccc(C(=O)Nc2nc(-c3cccnc3)cs2)cc1 returned FBW7 activator 0, TEAD-YAP block -8, MITF inh -5 and GPR151 activ -2.
COc1ccc(/C=N/NC(=O)COc2ccc(Cl)cc2Cl)cc1O was read as FBW7 activator 0, TEAD-YAP block 4, MITF inh 2, GPR151 activ 9.4*, GPR151 conf act 0 and GPR119 counter -1.
`O=C(Cc1c(C(=O)O)[nH]c2ccccc12)Nc1ccc(F)cc1Cl` gave FBW7 activator 0, TEAD-YAP block 6, MITF inh 7 and GPR151 activ 0.
For CC(C)C1N=C2c3ccccc3N=C(SCc3cccc(F)c3)N2C1=O (configuration not stated) the results were FBW7 activator 0, TEAD-YAP block -11, MITF inh 4 and GPR151 activ 0.
`COc1cc(OC)cc(C(=O)N2CCc3ccccc3C2CNC(=O)Nc2ccc(Cl)c(Cl)c2)c1` (configuration not stated) gave FBW7 activator 0, TEAD-YAP block 4, MITF inh -8, GPR151 activ 5.3*, GPR151 conf act 1 and GPR119 counter 9.
CC1=NN(C(=O)c2cc(O)cc(O)c2)C(O)(C(F)(F)F)C1 (configuration not stated) was read as FBW7 activator 0, TEAD-YAP block 1, MITF inh -4 and GPR151 activ 1.
Screening COc1nc(NCCO)nc(-c2c(C)nn(C)c2C)n1 returned FBW7 activator 0, TEAD-YAP block 8, MITF inh 2, GPR151 activ 14*, GPR151 conf act -1 and GPR119 counter -9.
Screening O=C(/C=C/c1ccccc1Cl)NCCc1ccsc1 returned FBW7 activator 0, TEAD-YAP block -35, MITF inh 21 and GPR151 activ -2.
CCOC(=O)Cn1nnnc1CN(Cc1ccccc1)Cc1cc2cc(C)ccc2[nH]c1=O was read as FBW7 activator 0, TEAD-YAP block -18, MITF inh 3, GPR151 activ 6.4*, GPR151 conf act -1 and GPR119 counter -15.
